Data published in PubChem BioAssay (NCATS).
“And” between values parts separate entries of the source, which are not always exact repeats. Equal values may be shown once. Inconclusive results are not listed. The source made the active and inactive calls. Unless noted, calls follow the shape of the dose curve; as a rule, active = well fitted curve in the direction sought with a large enough effect; inconclusive = small, poorly fitted or top-dose-only effect, or another doubt; inactive = no such curve, though single readings can be large; an effect the other way counts as inactive or inconclusive.

Legend:
[1] = Cellular Toxicity (caspase-3) Jurkat (AID 655); settings: Jurkat caspase-3 activation, luminescence, DMSO = 0%, tamoxifen = 100%; at 92.2 µM (top of the series);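 also: cells exposed to compound for 16 h at 37 °C before reading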
Summary of the method: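 Caspase 3/7 activation is scored as increased luminescence in Jurkat cells cultured with compound for 16 hours in complete medium. AC50 values come from Hill fits of qHTS concentration-response data normalized to DMSO and 100 uM tamoxifen controls.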

[2] = Cellular Toxicity (caspase-3) HUV-EC-C (AID 656)
Summary of the method: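 Read-out: luminescence proportional to caspase 3/7 activity, measured 20 min after adding Caspase-Glo 3/7 reagent. Cells (HUV-EC-C) had received compound for 16 hr at 37°C. Increases relative to DMSO and 100 uM tamoxifen gave concentration-response AC50 values.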

[3] = Cellular Toxicity (caspase-3) SHSY5Y (AID 657)
Summary of the method: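 Cells plated and incubated 5 h at 37 °C, dosed over a concentration range, incubated 16 h, then given Caspase-Glo 3/7 reagent for 1 h at room temperature before luminescence reading. Staurosporine (10 uM) defined full stimulation.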

[4] = Cellular Toxicity (caspase-3) BJ (AID 658)
Summary of the method: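 Readout: Caspase-Glo 3/7 luminescence increase in BJ cells after 16 hr treatment at 37 °C. Staurosporine and tamoxifen served as positive controls; AC50 values came from Hill modelling of data normalized to DMSO and 10 uM staurosporine.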

[5] = Cellular Toxicity (caspase-3) MRC-5 (AID 659)
Summary of the method: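 Concentration-dependent caspase 3/7 activation is measured in human normal lung fibroblasts (MRC-5) following 16-hour treatment. AC50 values come from standard Hill-equation modeling of luminescence normalized to DMSO and 10 uM staurosporine.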

[6] = Cellular Toxicity (caspase-3) Mesangial (AID 660);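 also: cells exposed to compound for 16 h before the caspase read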
Summary of the method: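 Human renal glomerular mesangial cells, 1000/well, 5 h at 37 C before 16 h compound treatment. Caspase-Glo 3/7 luminescence after 20 min; normalized to DMSO and 100 uM tamoxifen, AC50 from Hill fit.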

[7] = Cellular Toxicity (caspase-3) SK-N-SH (AID 661)
Summary of the method: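 Human SK-N-SH neuroblastoma cells, 1500/well, were exposed to compounds for 16 hours at 37 °C. Caspase-Glo 3/7 luminescence was normalized to DMSO (basal) and 10 uM staurosporine (100%), and AC50 came from a Hill fit.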

[8] = Cellular Toxicity (caspase-3) H-4-II-E (AID 663)
Summary of the method: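 Apoptosis induction is scored as increased luminescence from caspase 3/7 substrate cleavage in rat hepatoma H-4-II-E cells exposed to compound for 16 hr. Activity is scaled between DMSO and 100 uM tamoxifen.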

[9] = Cellular Toxicity (caspase-3) Hek293 (AID 664);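 also: cells exposed to compound for 16 h at 37 °C before readout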
Summary of the method: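 HEK293 cells in complete medium treated 16 h at 37 °C, then Caspase-Glo 3/7 luminescence read after 20 min at room temperature. Normalized to DMSO and 100 uM tamoxifen; AC50 from Hill fit of concentration-response.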

[10] = Cellular Toxicity (caspase-3) N2a (AID 665); settings: N2a cells, luminescence, normalized: DMSO 0%, 10 µM staurosporine 100%; at 92.2 µM (top of the series);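 also: compound exposure lasted 16 h at 37 °C before readout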
Summary of the method: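 Mouse N2a neuroblastoma cells, 1500 per well, treated 16 h at 37 °C in complete medium; caspase-3/7 activity by Caspase-Glo luminescence after 1 h. Normalized to DMSO and 10 uM staurosporine; AC50 from Hill fits.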

[11] = MultiTox-Fluor Cytotoxicity Assay - LYMP1-001 - Dead Cells (AID 946);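 also: 0% = DMSO and 100% = tetraoctylammonium bromide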
Summary of the method: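 In this qHTS, 15 uM tetraoctylammonium bromide defined 100% and DMSO defined basal activity. Lymphoblastoid cells (LYMP1-001, 2500 per well) received compound for 16 hr at 37 C before a fluorogenic dead-cell substrate readout at 485/520 nm.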

[12] = Cell Viability - LYMP1-002 - Assay at 16 hr (AID 948);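 also: 0% = DMSO alone and full effect = 92 µM tetraoctylammonium bromide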
Summary of the method: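 Acute cytotoxicity is scored as a concentration-dependent fall in intracellular ATP in a human lymphoblastoid line (LYMP1-002) after 16 hr compound exposure at 37 C, measured by luciferase luminescence.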

[13] = MultiTox-Fluor Cytotoxicity Assay - LYMP1-002 - Dead Cells (AID 960);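 also: 0% = DMSO and 100% = tetraoctylammonium bromide; nearly all actives have a fitted effect of over 60% in size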
Summary of the method: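 Human lymphoblastoid LYMP1-002 cells, 2500/well, treated 16 h at 37 C; dead-cell protease cleavage of bis-AAF-R110 read by fluorescence (485/520); normalized to DMSO and 15 uM tetraoctylammonium bromide; AC50 from Hill fit.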

[14] = MultiTox-Fluor Cytotoxicity Assay - LYMP1-003 - Dead Cells (AID 961);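 also: 0% = DMSO and 100% = tetraoctylammonium bromide; nearly all actives have a fitted effect of over 70% in size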
Summary of the method: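 Acute toxicity is scored as increased dead-cell protease activity in human lymphoblastoid LYMP1-003 cells after 16 h compound exposure in complete culture medium. Activity is normalized to DMSO basal and 15 uM tetraoctylammonium bromide as full response.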

[15] = MultiTox-Fluor Cytotoxicity Assay - LYMP1-003 - Live Cells (AID 962);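 also: 0% = DMSO only and full loss = 92 µM tetraoctylammonium bromide; cytotoxic hits lower the live-cell protease signal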
Summary of the method: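 LYMP1-003 lymphoblastoid cells, 2500/well in complete medium, treated 16 h at 37 C; live-cell protease cleavage of GF-AFC read by fluorescence (Ex/Em 405/510) after 60 min reagent; AC50 from Hill fits of concentration-response.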

[16] = Cell Viability - LYMP1-003 - Assay at 24 hr (AID 963);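 also: plate controls were DMSO only for no effect and tetraoctylammonium bromide positive control for full effect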
Summary of the method: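 Human lymphoblastoid LYMP1-003 cells, 2500/well, treated 24 h at 37 C in complete medium. Viability read as intracellular ATP by CellTiter-Glo luminescence after 30 min at room temperature; AC50 from Hill-equation fits of qHTS concentration-response.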

[17] = Cell Viability - LYMP1-003 - Assay at 40 hr (AID 964); also: % is scaled to controls: 0 for no effect and ±100 for the full control effect; nearly all actives have a fitted effect of over 60% in size
Summary of the method: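 LYMP1-003 human lymphoblastoid cells, 2500/well, preincubated 5 h at 37 C, then treated with compound for 40 h at 37 C. Intracellular ATP read by CellTiter-Glo luminescence after 30 min at room temperature; AC50 from Hill-equation fits.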

[18] = Cell Viability - LYMP2-011 (AID 969);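 also: cells exposed to compound for 24 hours; 0% = DMSO only and full inhibition = 92 µM tetraoctylammonium bromide; nearly all actives have a fitted effect of over 60% in size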
Summary of the method: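 2500 cells/well in complete medium, compound-treated 24 h at 37 C. Viability read as intracellular ATP by CellTiter-Glo luminescence after 30 min at room temperature. AC50 from Hill fits of qHTS concentration-response data.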

[19] = qHTS assay for small molecule disruptors of the mitochondrial membrane potential - 5 hr assay (AID 651755; calls by dose curve; also: % is scaled to controls: 0 for no effect and ±100 for the full control effect; nearly all actives have a fitted effect of over 40% in size)
Summary of the method: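 HepG2, 2,000 cells/well, overnight attach; cpd or DMSO 5 hr, 37C/5% CO2; Mito-MPS 30 min 37C; fluor 490/535 + 540/590 nm.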

[20] = qHTS assay for environmental chemicals that activate the Aryl hydrocarbon Receptor (AhR) signaling pathway (AID 651777); settings: 1A2-DRE human hepatoma cells, luciferase, 24 h; activation: stronger effect = higher value; also: % of control where 0% means no effect; nearly all actives have a fitted effect of over 15% in size
Summary of the method: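 Quantitative HTS in stably transfected human liver-derived cells whose luciferase gene sits downstream of the CYP1A2 promoter and dioxin response element. After 24 hr exposure at 37 C, One-Glo luminescence was measured.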

C=CC1CC=CCC1 (stereo not given)
inactive: caspase-3 activation [1] 0.736% | outcome [2] | outcome [3] | outcome [4] | outcome [5] | outcome [6] | outcome [7] | outcome [8] | outcome [9] | caspase-3 activation [10] -0.281% | Potency [11] | Potency [12] | Potency [13] | Potency [14] | Potency [15] | Potency [16] | Potency [17] | Potency [18] | Potency [19] | activation [20] 0.186% and 0.879%

CC(C)(C)OOC(C)(C)C
inactive: caspase-3 activation [1] 0.243% | outcome [2] | outcome [3] | outcome [4] | outcome [5] | outcome [6] | outcome [7] | outcome [8] | outcome [9] | caspase-3 activation [10] 0.408% | Potency [11] | Potency [12] | Potency [13] | Potency [14] | Potency [15] | Potency [16] | Potency [17] | Potency [18] | Potency [19] | activation [20] -0.903%

Cc1ccc2ccccc2c1
inactive: caspase-3 activation [1] 1.17% | outcome [2] | outcome [3] | outcome [4] | outcome [5] | outcome [6] | outcome [7] | outcome [8] | outcome [9] | caspase-3 activation [10] -4.52% | Potency [11] | Potency [12] | Potency [13] | Potency [14] | Potency [15] | Potency [16] | Potency [17] | Potency [18] | Potency [19] | activation [20] 1.58%

CC(C)(C)OO
inactive: caspase-3 activation [1] 16.6% and 4.19% | outcome [2] | outcome [3] | outcome [4] | outcome [5] | outcome [6] | outcome [7] | outcome [8] | outcome [9] | caspase-3 activation [10] -2.06% and -1.93% | Potency [11] | Potency [12] | Potency [13] | Potency [14] | Potency [15] | Potency [16] | Potency [17] | Potency [18] | Potency [19] | activation [20] -0.688% and -2.1%

O=C=NC1CCCCC1
inactive: caspase-3 activation [1] -0.599% and -1.26% | outcome [2] | outcome [3] | outcome [4] | outcome [5] | outcome [6] | outcome [7] | outcome [8] | outcome [9] | caspase-3 activation [10] 0.146% and -1.42% | Potency [11] | Potency [12] | Potency [13] | Potency [14] | Potency [15] | Potency [16] | Potency [17] | Potency [18] | Potency [19] | activation [20] 2.61% and 5.17%

Cc1ccccc1N
inactive: caspase-3 activation [1] 11.5% and 2.29% | outcome [2] | outcome [3] | outcome [4] | outcome [5] | outcome [6] | outcome [7] | outcome [8] | outcome [9] | caspase-3 activation [10] -5.28% and -1.86% | Potency [11] | Potency [12] | Potency [13] | Potency [14] | Potency [15] | Potency [16] | Potency [17] | Potency [18] | Potency [19] | activation [20] 4.33% and 3.03%

COc1ccc(C=O)cc1OC
inactive: caspase-3 activation [1] 1.2% | outcome [2] | outcome [3] | outcome [4] | outcome [5] | outcome [6] | outcome [7] | outcome [8] | outcome [9] | caspase-3 activation [10] -1.73% | Potency [11] | Potency [12] | Potency [13] | Potency [14] | Potency [15] | Potency [16] | Potency [17] | Potency [18] | Potency [19] | activation [20] 0.671% and 1.28%

C=C(C)C(=O)OCC1CO1 (stereo not given)
inactive: caspase-3 activation [1] 1.42% | outcome [2] | outcome [3] | outcome [4] | outcome [5] | outcome [6] | outcome [7] | outcome [8] | outcome [9] | caspase-3 activation [10] -4.34% | Potency [11] | Potency [12] | Potency [13] | Potency [14] | Potency [15] | Potency [16] | Potency [17] | Potency [18] | Potency [19] | activation [20] 0.578%

c1ccc2c(c1)CCCC2
inactive: caspase-3 activation [1] -0.484% | outcome [2] | outcome [3] | outcome [4] | outcome [5] | outcome [6] | outcome [7] | outcome [8] | outcome [9] | caspase-3 activation [10] 1.3% | Potency [11] | Potency [12] | Potency [13] | Potency [14] | Potency [15] | Potency [16] | Potency [17] | Potency [18] | Potency [19] | activation [20] 2.13%

C=CC(=O)OCC
inactive: caspase-3 activation [1] -0.667% | outcome [2] | outcome [3] | outcome [4] | outcome [5] | outcome [6] | outcome [7] | outcome [8] | outcome [9] | caspase-3 activation [10] -1.92% | Potency [11] | Potency [12] | Potency [13] | Potency [14] | Potency [15] | Potency [16] | Potency [17] | Potency [18] | Potency [19] | activation [20] -0.74%

O=NN(c1ccccc1)c1ccccc1
inactive: caspase-3 activation [1] 3.48% | outcome [2] | outcome [3] | outcome [4] | outcome [5] | outcome [6] | outcome [7] | outcome [8] | outcome [9] | caspase-3 activation [10] 0.181% | Potency [11] | Potency [12] | Potency [13] | Potency [14] | Potency [15] | Potency [16] | Potency [17] | Potency [18] | Potency [19] | activation [20] 0.195% and 0.974%

OCC1CO1 (stereo not given)
inactive: caspase-3 activation [1] 0.767% | outcome [2] | outcome [3] | outcome [4] | outcome [5] | outcome [6] | outcome [7] | outcome [8] | outcome [9] | caspase-3 activation [10] -2.46% | Potency [11] | Potency [12] | Potency [13] | Potency [14] | Potency [15] | Potency [16] | Potency [17] | Potency [18] | Potency [19] | activation [20] -0.664% and -1.74%
